Screens: PubChem BioAssay, Broad Institute
STK33 inh = STK33 kinase inhibitors, primary screen, biochemical, luminescence, ADP-Glo, MBP substrate. AID 2322, 2010. hit rate 0.44% among 27,000. Serine/threonine-protein kinase 33 (Homo sapiens), Q9BYT3. inhibition, % at 12.5 µM; in the data active = inhibition above about 20%; inconclusive = no clear call, values can overlap the other calls
Target sequence (Q9BYT3 whole entry, looked up): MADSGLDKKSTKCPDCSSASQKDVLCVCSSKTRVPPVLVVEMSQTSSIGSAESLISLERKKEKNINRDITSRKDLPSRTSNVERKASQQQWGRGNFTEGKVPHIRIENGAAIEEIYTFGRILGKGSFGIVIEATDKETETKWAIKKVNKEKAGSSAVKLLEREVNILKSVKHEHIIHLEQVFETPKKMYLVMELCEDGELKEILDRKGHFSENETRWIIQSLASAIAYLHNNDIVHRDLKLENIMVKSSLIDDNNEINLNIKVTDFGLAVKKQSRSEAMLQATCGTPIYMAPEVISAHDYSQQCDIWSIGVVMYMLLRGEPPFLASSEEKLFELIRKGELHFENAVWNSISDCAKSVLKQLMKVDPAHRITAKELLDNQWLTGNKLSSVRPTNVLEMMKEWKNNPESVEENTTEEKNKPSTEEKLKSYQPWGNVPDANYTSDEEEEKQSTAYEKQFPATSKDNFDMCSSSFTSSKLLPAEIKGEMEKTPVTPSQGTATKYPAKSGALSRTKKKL
NOMO-1 viab = NOMO-1 AML cell viability reduction, primary screen, STK33 inhibitor project, CellTiter-Glo luminescence. NOMO-1 AML viability, 72 h. inhibition, % (concentration not given with the values). hit rate 7.5% among 37,000. AID 2330, 2010; in the data active = inhibition above about 80%; inconclusive = no clear call, values can overlap the other calls
PD-1 reverse act = activators reversing PD-1 mediated T-cell inhibition, primary screen, luminescence, primary human CD4 T cells, PD-L1 beads; CellTiter-Glo 96 h; activation, % (test concentration not listed); 29,000 tested, under 10 active; AID 2316, 2010; call rule not given here;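 also: 0% = median vehicle wells and 100% = positive control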
Numbers without * were called inactive; ? = inconclusive; / = not tested or not shown. This is one part of a sample in which hits are shown more often than they occur.

SMILES | STK33 inh | NOMO-1 viab | PD-1 reverse act
Cc1cccc(OCC(=O)Nc2cc(C(F)(F)F)ccc2N2CCOCC2)c1 | 3.4 | 47.0 | -5.6
COc1ccc(CN(C)C[C@@H]2Oc3ccc(NS(=O)(=O)c4ccc(OC)cc4)cc3C(=O)N([C@@H](C)CO)C[C@@H]2C)cc1 | / | 11.4 | 0.3
CCN(CC(=O)Nc1ccccc1F)S(=O)(=O)c1ccc2ccccc2c1 | 0.0 | -9.3 | /
C[C@@H]1CN([C@H](C)CO)C(=O)c2cccc(NC(=O)c3nc4ccccc4s3)c2O[C@H]1CN(C)Cc1ccc(Cl)c(Cl)c1 | / | 91.3* | -3.5
C[C@H](CO)N1C[C@H](C)[C@H](CN(C)Cc2ccc(-c3ccccc3)cc2)Oc2c(NC(=O)c3nc4ccccc4s3)cccc2C1=O | / | ? | -2.0
COC(=O)c1cc(C)sc1NC(=O)COc1ccccc1 | 3.1 | -19.8 | -4.1
CCN(CC(=O)Nc1ccc(OC)cc1)S(=O)(=O)c1ccc(C)cc1 | 0.0 | -14.0 | 0.5
C[C@H]1CN([C@@H](C)CO)C(=O)c2cc(NC(=O)Nc3cccc4ccccc34)ccc2O[C@@H]1CN(C)Cc1ccc(-c2ccccc2)cc1 | -2.2 | 101.7* | -3.7
COc1ccc(CN(C)C[C@@H]2Oc3ccc(NS(=O)(=O)c4ccc(OC)cc4)cc3C(=O)N([C@@H](C)CO)C[C@H]2C)cc1 | / | 14.9 | 0.0
C[C@@H]1CN([C@H](C)CO)C(=O)c2cccc(NC(=O)c3nc4ccccc4s3)c2O[C@H]1CN(C)Cc1ccc2c(c1)OCO2 | / | 97.6* | -4.9
Cc1cc(C)c(S(=O)(=O)N(C)CC(=O)Nc2cc(C(F)(F)F)ccc2Cl)c(C)c1 | 0.5 | 1.5 | /
COc1ccc(C(=O)n2nc(-c3ccc(Cl)cc3)nc2NCc2ccco2)cc1OC | 3.2 | 35.9 | /
CCc1ccccc1OCC(=O)Nc1sc2c(c1C(N)=O)CCCC2 | -5.0 | 35.5 | -10.5
Cc1ccc(C(=O)Nc2cc3ccccc3oc2=O)cc1 | / | 138.7* | 0.2
Cc1cc(-c2ccccc2)nc(SCC(=O)O)n1 | -1.1 | -2.8 | /
CCCCCCCCCC/C=C\CCCCCCCc1cccc(O)c1C(=O)O | -12.9 | 119.2* | -7.0
Cc1noc(C)c1S(=O)(=O)Nc1ccc2c(c1)CC(=O)N([C@@H](C)CO)C[C@H](C)[C@H](CN(C)Cc1ccc(C(F)(F)F)cc1)O2 | -6.4 | 82.8* | -3.4
C=CCc1c(C)[nH]c(=S)[nH]c1=O | / | -19.6 | 0.3
COC(=O)C1=CO[C@@H](O[C@@H]2O[C@H](CO)[C@@H](O)[C@H](O)[C@H]2O)C2C1CC(O)C2C (stereo not given in full) | 0.0 | 1.3 | 2.9
C[C@@H]1CN([C@@H](C)CO)C(=O)Cc2cc(NC(=O)CCCCCC(=O)Nc3ccccc3N)ccc2O[C@@H]1CN(C)Cc1ccccc1 | / | 113.2* | -1.0
CC(C)(C)C1CC=C2[C@H](C1)[C@@H](c1ccsc1)C(C#N)=C(N)C2(C#N)C#N (stereo not given in full) | / | 22.6 | 0.1
Cc1ccc(S(=O)(=O)N(C)C[C@@H]2Oc3ccc(NC(=O)NC(C)C)cc3CC(=O)N([C@@H](C)CO)C[C@@H]2C)cc1 | 0.7 | 98.1* | 0.3
CCn1c(Sc2ncnc3c2sc2nc(C)cc(C)c23)nnc1-c1cccs1 | / | 103.8* | -1.1
C[C@H](CO)N1C[C@H](C)[C@@H](CN(C)Cc2ccc(C(=O)O)cc2)Oc2c(NC(=O)C3CCCCC3)cccc2C1=O | / | 0.4 | 0.6
CCc1ccc(C(Nc2cc(C)ccn2)c2ccc3ccc(C)nc3c2O)cc1 (stereo not given) | 0.6 | 89.2* | /
SMILES | STK33 inh | NOMO-1 viab | PD-1 reverse act
C[C@H]1CN([C@@H](C)CO)C(=O)c2cc(N(C)C)ccc2O[C@@H]1CN(C)Cc1ccc(C(=O)Nc2ccccc2N)cc1 | / | 111.9* | -1.5
Cc1nc(N)nc(CSc2ccccc2)n1 | -3.9 | 27.1 | -10.6
C[C@@H]1CN([C@H](C)CO)C(=O)c2cc(NC(=O)Nc3ccc(C(F)(F)F)cc3)ccc2O[C@H]1CN(C)C(=O)Nc1ccc(F)cc1 | / | 35.1 | -1.7
CCn1c2ccccc2c2cc(NC(=O)CSc3nnnn3-c3ccccc3)ccc21 | 5.2 | 4.5 | /
Cn1c(SCC(=O)Nc2ccc(C(=O)O)cc2)nnc1-c1ccc(Cl)cc1Cl | 1.0 | 5.8 | -0.6
Cc1ccc(S(=O)(=O)Nc2ccc3c(c2)CC(=O)N([C@@H](C)CO)C[C@H](C)[C@@H](CN(C)CC2CCCCC2)O3)cc1 | 1.9 | ? | -2.0
C[C@@H]1CN([C@@H](C)CO)C(=O)c2cccc(NC(=O)Nc3ccc(C(F)(F)F)cc3)c2O[C@@H]1CN(C)CC1CCCCC1 | / | 95.4* | -11.9
Cc1ccc(CC(CC(=O)O)C(=O)Nc2ccccc2I)cc1 (stereo not given) | 2.7 | 22.2 | 1.2
C[C@@H]1CN([C@H](C)CO)C(=O)Cc2cc(NC(=O)Nc3ccc4c(c3)OCO4)ccc2O[C@H]1CN(C)S(=O)(=O)c1cccs1 | 2.7 | 10.9 | /
C[C@@H]1CN([C@H](C)CO)C(=O)c2cccc(NC(=O)CCCCCC(=O)Nc3ccccc3N)c2O[C@@H]1CN(C)Cc1ccc(Cl)c(Cl)c1 | / | 134.2* | 0.4
CCSc1nc(O)c(C(C)CC)c(=O)[nH]1 (stereo not given) | / | -0.2 | 1.0
C=CCNC(=S)NC1(C)CCS(=O)(=O)C1 (stereo not given) | / | 0.7 | -0.4
O=C(CSc1nnc(COc2ccccc2)o1)Nc1ccccc1 | / | 13.6 | 0.1
C[C@@H]1CN([C@@H](C)CO)C(=O)c2cccc(NC(=O)Nc3ccc(C(F)(F)F)cc3)c2O[C@@H]1CN(C)CC1CC1 | / | 56.3 | -0.7
COc1ccc(C(=O)COC(=O)CN2C(=O)C3CC=CCC3C2=O)cc1 (stereo not given) | -1.1 | 30.9 | 0.9
Cc1ccc(Cn2nc(C(=O)Sc3cccc(Cl)c3Cl)cc2C)cc1 | -1.8 | 69.1 | -3.4
Cc1ccc([N+](=O)[O-])cc1NC(=O)CSc1nnnn1-c1ccccc1 | 2.8 | 35.0 | 1.0
C[C@H]1CN([C@@H](C)CO)C(=O)c2cc(NC(=O)C3CCCCC3)ccc2O[C@@H]1CN(C)Cc1ccc(Oc2ccccc2)cc1 | -1.1 | 20.8 | -4.9
c1ccc(C2OCC3OC(c4ccccc4)OC3CO2)cc1 (stereo not given) | / | 16.8 | 0.7
Cc1c(Br)c([N+](=O)[O-])nn1CC(=O)Nc1sc2c(c1C#N)CCC2 | -1.9 | 11.1 | -2.0
Cc1nc(SC(C(=O)O)c2ccccc2)cc(-c2ccccc2)n1 (stereo not given) | -0.6 | 27.1 | -0.3
C=C(C)C(=O)O[C@H]1[C@H]2C(=C)C(=O)O[C@@H]2C[C@@H](C)[C@@H]2O[C@@H]2C(=O)[C@](C)(O)[C@@H]1OC(=O)C(=C)C | -1.4 | 119.1* | -9.7
